Where “and” joins values, the source holds several entries; their conditions need not be identical. Equal entries are not always repeated. The whole screen tested about 5,500 compounds, of which about 2,000 (36%) were called active. Not shown: some 18% with an inconclusive outcome. No stated cut-off is given here; in the data, active means normalized growth mostly below about 0.91 (no sharp cut-off); inconclusive means no clear call, values can overlap the other calls; inactive means mostly above about 0.92. The list shows a part of the results.
Assay: chemical genetic growth profiling, strain panel (AID 1159580);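 further: tested at 20 µM; growth read once vehicle control cultures reached saturation at 30 °C; 1 = growth at the plate median or of vehicle wells; lower values mean less growth of the strain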
Conditions: S. cerevisiae deletion strains, growth OD

Measured: normalized growth

Cc1cccc(C)c1NC1=NCCCS1
inactive: locus YAL013W, strain DEP1, active compounds read low 0.999 | locus YAL021C, strain ccr4, active compounds read low 1.03 | locus YAL026C, strain drs2, active compounds read low 0.986 | locus YAL030W, strain snc1, active compounds read low 1 | locus YAL040C, strain CLN3, active compounds read low 0.978 | locus YBL061C, strain skt5, active compounds read low 1 | locus YBR009C, strain hhf1, active compounds read low 1.02 | locus YBR021W, strain FUR4, active compounds read low 0.99 | locus YBR023C, strain chs3, active compounds read low 1.02 | locus YBR171W, strain sec66, active compounds read low 1.02 | locus YBR229C, strain ROT2, active compounds read low 1 | locus YBR231C, strain swc5, active compounds read low 0.997 | locus YBR279W, strain paf1, active compounds read low 1 | locus YCL011C, strain gbp2, active compounds read low 1.02 | locus YCL016C, strain dcc1, active compounds read low 1 | locus YCL029C, strain bik1, active compounds read low 0.974 | locus YCL061C, strain MRC1 (second series), active compounds read low 1.01 | locus YCL061C, strain MRC1, active compounds read low 1 | locus YCL069W, strain vba3, active compounds read low 1 | locus YCR088W, strain abp1, active compounds read low 1 | locus YDL005C, strain med2, active compounds read low 0.995 | locus YDL035C, strain GPR1, active compounds read low 0.979 | locus YDL040C, strain nat1, active compounds read low 1 | locus YDL074C, strain BRE1, active compounds read low 1.03 | locus YDL101C, strain DUN1, active compounds read low 1 | locus YDL134C, strain PPH21, active compounds read low 0.982 | locus YDL185W, strain tfp1, active compounds read low 0.947 | locus YDL192W, strain arf1, active compounds read low 0.987 | locus YDR001C, strain nth1, active compounds read low 1.01 | locus YDR069C, strain doa4, active compounds read low 1.02 | locus YDR101C, strain arx1, active compounds read low 0.995 | locus YDR137W, strain rgp1, active compounds read low 1 | locus YDR150W, strain NUM1, active compounds read low 0.996 and 1.01 | locus YDR159W, strain sac3, active compounds read low 0.991 | locus YDR162C, strain NBP2, active compounds read low 0.97 | locus YDR195W, strain ref2 0.977 | locus YDR297W, strain sur2, active compounds read low 1.01 | locus YDR318W, strain mcm21, active compounds read low 0.972 | locus YDR334W, strain swr1, active compounds read low 1.01 | locus YDR335W, strain msn5, active compounds read low 1.01 | locus YDR363W, strain ESC2, active compounds read low 1.02 | locus YDR388W, active compounds read low 0.994 | locus YDR392W, strain spt3, active compounds read low 1.01 | locus YDR502C, strain sam2, active compounds read low 0.991 | locus YEL003W, strain gim4, active compounds read low 1.01 | locus YEL037C, strain rad23, active compounds read low 1.01 | locus YEL061C, strain CIN8 (second series), active compounds read low 1.01 | locus YEL061C, strain CIN8, active compounds read low 1 | locus YER002W, strain NOP16, active compounds read low 1.01 | locus YER015W, strain faa2, active compounds read low 1.01 | locus YER016W, strain bim1, active compounds read low 1.01 | locus YER110C, active compounds read low 0.976 | locus YER111C, strain swi4, active compounds read low 1.01 | locus YER155C, strain BEM2 (second series), active compounds read low 1.01 | locus YER155C, strain BEM2, active compounds read low 0.995 | locus YER167W, strain BCK2, active compounds read low 0.99 | locus YFR010W, strain ubp6, active compounds read low 1.02 | locus YGL078C, strain dbp3, active compounds read low 0.983 | locus YGL086W, strain mad1, active compounds read low 0.998 | locus YGL167C, strain pmr1, active compounds read low 1.01 | locus YGL173C, strain kem1, active compounds read low 1.01 | locus YGL227W, strain vid30, active compounds read low 1 | locus YGL240W, strain doc1, active compounds read low 0.992 | locus YGL248W, strain PDE1, active compounds read low 1.01 | locus YGL253W, strain hxk2, active compounds read low 1.01 | locus YGR135W, strain pre9, active compounds read low 0.967 | locus YGR229C, strain SMI1, active compounds read low 0.996 | locus YGR252W, strain gcn5, active compounds read low 1 | locus YHR013C, strain ard1, active compounds read low 1.01 | locus YHR027C, strain rpn1, active compounds read low 0.992 | locus YHR030C, strain SLT2, active compounds read low 0.995 and 1.02 | locus YHR079C, strain IRE1 (second series), active compounds read low 0.981 | locus YHR079C, strain IRE1, active compounds read low 1.04 | locus YHR094C, strain hxt1, active compounds read low 0.989 | locus YHR129C, strain ARP1, active compounds read low 0.988 | locus YHR142W, strain chs7, active compounds read low 1.01 | locus YHR200W, strain rpn10, active compounds read low 0.96 | locus YIL066C, strain RNR3, active compounds read low 1 | locus YIL073C, strain SPO22, active compounds read low 0.86 | locus YIL125W, strain kgd1, active compounds read low 0.987 | locus YIR030C, strain dcg1, active compounds read low 0.975 | locus YJL092W, strain hpr5, active compounds read low 1 | locus YJL095W, strain BCK1 (second series), active compounds read low 1 | locus YJL095W, strain BCK1, active compounds read low 1.03 and 1.04 | locus YJL115W, strain asf1, active compounds read low 1.01 | locus YJL129C, strain trk1, active compounds read low 1 | locus YJL134W, strain LCB3, active compounds read low 0.994 | locus YJL154C, strain vps35, active compounds read low 1.01 | locus YJL164C, strain tpk1, active compounds read low 1.01 | locus YJL166W, strain qcr8, active compounds read low 1.01 | locus YJL168C, strain set2, active compounds read low 0.99 | locus YJL187C, strain SWE1 (second series), active compounds read low 1.03 | locus YJR043C, strain POL32, active compounds read low 1.02 | locus YJR066W, strain TOR1, active compounds read low 0.955

From PubChem BioAssay AID1159580 (chemical genetic matrix, 2015)
